Tau fluor cs = counter-screen for tau fibril formation inhibitors; tau K18 P301L Alexa594 fluorescence, heparin fibrillization; Potency, µM (doses to about 57.7 µM), for the others: at the top dose activity change, negative = decrease; actives 0.93% (n = 280,000); AID 1463; also: nearly all actives have a fitted effect of over 55% in size
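Human tau K18 P301L (15 uM unlabeled, 0.24 uM Alexa 594-labeled) in 100 mM sodium acetate pH 7 with 20 uM heparin, 6 hr at 37 C. ThT 30 uM added, 1 hr ambient; Alexa 594 FP and total fluorescence read at 555/632 nm.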
Tau ThT inhib = blocks human tau fibril formation measured by thioflavin T; P10636; recombinant tau K18 P301L, heparin-induced fibrillization, ThT fluorescence; Potency, µM (series often up to 57.4 µM), without a hit: top-dose activity, negative = inhibition, most hits filed as inhibitors; actives 2.1% (n = 270,000); AID 1460; also: nearly all actives have a fitted effect of over 55% in size
Target sequence (P10636 561-689 P618L limits assumed): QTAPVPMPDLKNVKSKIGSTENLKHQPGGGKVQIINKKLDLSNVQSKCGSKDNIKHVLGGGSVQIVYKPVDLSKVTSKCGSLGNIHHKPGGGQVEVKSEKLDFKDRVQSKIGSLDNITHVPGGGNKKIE
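ThT emission at 510 nm, taken 1 hr after adding 30 uM dye, quantifies aggregates formed when 20 uM heparin acts on human tau K18 P301L for 6 hr at 37 C.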
RORgamma inh = blocks mouse ROR gamma transcriptional activity. P51450. actives 5.4% (n = 310,000). Potency, µM (top dose mostly 53.6 µM), for inactives: at the highest dose activity change, negative = inhibition, usual class: inhibitors. Drosophila S2 Gal4-RORgamma UAS-luciferase reporter, 20 h; also: nearly all actives have a fitted effect of over 60% in size
Target sequence (P51450 whole entry, looked up, the tested form may be a part): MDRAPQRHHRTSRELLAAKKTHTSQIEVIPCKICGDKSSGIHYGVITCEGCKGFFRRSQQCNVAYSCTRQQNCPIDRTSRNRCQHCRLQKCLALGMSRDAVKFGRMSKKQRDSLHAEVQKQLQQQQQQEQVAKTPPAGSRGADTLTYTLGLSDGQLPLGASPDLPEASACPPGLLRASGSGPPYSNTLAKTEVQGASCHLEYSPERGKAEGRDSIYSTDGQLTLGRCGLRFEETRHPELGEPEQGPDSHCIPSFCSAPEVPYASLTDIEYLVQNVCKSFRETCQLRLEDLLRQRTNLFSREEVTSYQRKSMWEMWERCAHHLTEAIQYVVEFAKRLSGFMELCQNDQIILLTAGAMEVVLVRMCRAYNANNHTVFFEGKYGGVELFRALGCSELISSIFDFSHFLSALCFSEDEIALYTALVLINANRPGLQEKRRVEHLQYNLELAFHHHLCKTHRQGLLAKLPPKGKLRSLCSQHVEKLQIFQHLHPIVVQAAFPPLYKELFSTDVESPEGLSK
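A Gal4/UAS one-hybrid system in insect cells: metallothionein-promoter Gal4–ROR gamma fusion plus Photinus luciferase reporter. Copper sulfate 700 uM final, 20 hr ambient incubation, luminescent detection after 10 min with reagent.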
Gal4-VP16 FLuc = inhibits Gal4-VP16 luciferase reporter, ROR gamma counter-screen; Drosophila S2 Gal4-VP16 UAS-luciferase, luminescence, 20 h; Potency, µM (titrated, usually from 53.6 µM), for the others: at the top dose activity, negative = inhibition, usual class: inhibitors; actives 3.5% (n = 310,000); AID 2546;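 also: Gal4-VP16 expression switched on by copper sulfate through the metallothionein promoter; nearly all actives have a fitted effect of over 50% in size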
Tau fibril FP = tau fibrillization inhibition (FP); actives 0.39% (n = 280,000); AID 1468; Potency, µM (highest dose often 57.7 µM), without a hit: at the highest dose activity, negative = inhibition, hits mostly inhibitors; K18 P301L tau heparin fibrillization, Alexa594 FP, 6 h; P10636; also: nearly all actives have a fitted effect of over 55% in size
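Steps: dispense K18 P301L tau (15 uM plus 0.24 uM Alexa 594 tracer, final) in pH 7 sodium acetate; add compound; add heparin (20 uM final); incubate 6 hr, 37 C; add ThT (30 uM final); after 1 hr ambient, read FP.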
Numbers without * were called inactive; ? = inconclusive; · = no result given; ! = a repeat was not active; [ ] = remark or other dose. In the library only some 7.3% were active in any assay of this set; here they are far more common. Calls follow the shape of the dose curve; as a rule, active = well fitted curve in the direction sought with a large enough effect; inconclusive = small, poorly fitted or top-dose-only effect, or another doubt; inactive = no such curve, though single readings can be large; an effect the other way counts as inactive or inconclusive. % is scaled to controls: 0 for no effect and ±100 for the full control effect; potency is read from the fitted curve at half-maximal effect.

SMILES | Tau fluor cs | Tau ThT inhib | RORgamma inh | Gal4-VP16 FLuc | Tau fibril FP
CCC(=O)Nc1cc2nn(-c3ccc(C)cc3)nc2cc1C | 5% | -2% | -28% | -21% | 5%
CC(=O)[C@]1(O)Cc2c(O)c3c(c(O)c2[C@@H](O[C@H]2C[C@H](N)[C@H](O)[C@H](C)O2)C1)C(=O)c1c(O)cccc1C3=O | ? | 4.5µM* | 3.5µM* | 7.1µM* | 25µM*
CCCN1CCC(NC23CC4CC(CC(C4)C2)C3)CC1 | · | · | -5% | 0% | ·
CCC/C=C(\CCC)C(NC(=O)c1ccc(-c2ccccc2)cc1)c1ccc(C(=O)OC)cc1 (centres undefined) | -5% | -4% | -12% | 3% | -17%
CCOc1ccc(-c2cc(NC(=O)Nc3ccccc3C(F)(F)F)c(C(=O)OC)s2)cc1 | -23% | -10% | · | · | -5%
N#C/C(=C\c1ccc(Oc2ccc(C(F)(F)F)cc2[N+](=O)[O-])cc1)c1nc2ccccc2[nH]1 | ? | ? | ? | -24% | ?
CCOc1ccccc1NC(=O)NCc1ccccn1 | · | · | 4% | -7% | ·
O=C(N/N=C/c1ccncc1)c1cccc(N/N=C/c2ccncc2)c1 | ? | ? | -1% | -7% | 3%
O=c1c2ccccc2nc(-c2cccc(Cl)c2)n1O | 2% | -5% | 1%[0.365 µM] | · | 5%
S=C(Nc1cccc2ccccc12)NC1CCCCC1 | -22% | -14% | 2µM* | 10µM* | 2%
O=C(CNc1ccc(Br)cc1)c1ccc(Br)s1 | · | · | 9% | -14% | ·
CN(c1ccccc1)c1ccc(/C=C/[N+](=O)[O-])cc1 | -18% | -14% | ? | ? | 1%
FC(F)(F)c1cccc(-c2ccc(/C=N/Nc3nncc(-c4ccccc4)n3)o2)c1 | -17% | ? | -5% | -1% | 7%
Cc1cc(Cl)ccc1OCC(=O)N1C(C)CCCC1C (centres undefined) | -4% | -8% | -34% | ? | 5%
CCC(=O)NC(=S)Nc1cccc(Cl)c1N1CCCC1 | 0% | 7% | 1.1µM* | ? | -12%
Cn1c(=O)c2c(nc(NCc3ccc4c(c3)OCO4)n2Cc2ccccc2F)n(C)c1=O | -19% | -14% | 1% | 18µM* | ?
COc1ccc(NC(=S)NNC(=O)CNc2ccc(Cl)cc2)cc1 | -6% | -17% | 5.6µM* | 7.9µM* | ?
Cc1ccccc1NC(=O)/C(=C/c1ccco1)c1ccccc1 | -22% | -14% | -14% | 10% | -10%
CCn1c(C(=O)O)c(CC(=O)Nc2ccc(Br)cc2C)c2ccccc21 | · | · | 23% | 24% | ·
CC(Oc1ccc(Cl)cc1Cl)C(=O)Nc1ccncc1 (centres undefined) | -6% | -1% | -29% | 20µM* | 1%
CC1CC(=O)N(CC(=O)Nc2ccc(OC(F)(F)F)cc2)c2ccccc2S1 (centres undefined) | -22% | -1% | · | · | 4%
COc1ccc2nc(C)cc(N/N=C/c3cccc(OC)c3O)c2c1 | · | · | ? | 11µM* | ·
CC1=NN(c2cccc(F)c2)C(=O)/C1=C/c1ccc(N(C)C)cc1 | · | · | 19% | 5% | ·
c1ccc(CN2CCN(c3nc(-c4ccccn4)nc4ccccc34)CC2)cc1 | -5% | -5% | 1.4µM* | 2.8µM* | -6%
COc1ccc(NC(=S)N(CCCN2CCCC2)Cc2cccs2)cc1 | -10% | 11% | 3% | -5% | ?
SMILES | Tau fluor cs | Tau ThT inhib | RORgamma inh | Gal4-VP16 FLuc | Tau fibril FP
[Cl][In]([Cl])[Cl] | · | · | 21% | 7% | ·
Clc1ccc(-c2ccc(/C=N/Nc3nncc(-c4ccccc4)n3)o2)cc1 | -27% | 2.2µM* | 0.79µM* | 0.79µM* | -3%
COC(=O)c1c(SCC(=O)Nc2cccc(Cl)c2C)[nH]c2ccccc2c1=O | -27% | 16µM* | · | · | ?
COC(=O)N/N=C/c1cn(CCOc2ccc(OC)cc2)c2ccccc12 | · | · | 35% | 6% | ·
Nc1nonc1-n1nnc(C(=O)N/N=C/c2cc(Br)cs2)c1-c1ccccc1 | · | · | 6.3µM* | 5µM* | ·
Cc1ccc(-c2cn3cccc(C)c3n2)cc1 | -13% | -15% | 11µM* | -44% | -2%
C=C(C)CNC(=S)N/N=C/C1=CCC2CC1C2(C)C (centres undefined) | -20% | -15% | 0.79µM* | 1.6µM* | -1%
COc1ccccc1NC(=O)C1CCN(S(=O)(=O)c2ccc3c(c2)NC(=O)CO3)CC1 | · | · | -2% | -5% | ·
CCN(CCCNC(=O)c1cc2cc3cc(C)ccc3nc2s1)c1cccc(C)c1 | 7.9µM*[quencher] | ? | · | · | 10%
COc1ccc(OC)c(NC(=O)c2nnn(CC(=O)Nc3ccc(C(C)C)cc3)c2N)c1 | 14µM*[quencher] | ? | · | · | -13%
O=C(NC(=S)Nc1cccc(Cl)c1N1CCCCC1)c1ccc2c(c1)OCCO2 | -17% | -4% | 2.5µM* | 4.5µM* | ?
N#Cc1cccc(NC(=O)N2CC[C@@]3(CCCN(S(=O)(=O)c4ccccc4)C3)C2)c1 | · | · | -4% | -5% | ·
CCOC(=O)c1c(-c2ccc(C)s2)csc1NC(=O)c1cccs1 | -10% | -15% | -19% | 1% | -15%
Cc1nnc(N2CCOCC2)c2nn(-c3ccccc3)c(C)c12 | 5% | 3% | -7% | 0% | ?
CCOc1ccc(NC(=O)Cn2c(=O)n(-c3cccc(OC)c3)c(=O)c3c4c(sc32)CCCC4)cc1 | -7% | 6% | · | · | -18%
CCC(=O)NC(=S)Nc1ccc(-c2nc3ccccc3s2)cc1 | 5% | ? | 1.6µM* | ? | -4%
C=CCn1c(C)cc(-c2csc(NC)n2)c1C | 5% | 5% | 21% | 2% | 4%
CNC1=C(N(C(C)=O)c2ccc(Br)cc2)C(=O)c2ccccc2C1=O | -10% | ? | 5.6µM* | 13µM* | 2%
Cc1nc2ccc(Cc3ccc4nc(C)[nH]c4c3)cc2[nH]1 | -2% | -5% | 36% | -1% | -8%
CC1CCN(c2ccc(S(=O)(=O)NC3=NCCCCC3)cc2[N+](=O)[O-])CC1 | -11% | -24% | 17% | 0% | 7%
CCCCCCC(=O)NNC(=O)c1c(O)c2ccccc2n(CC)c1=O | -19% | -16% | 11µM* | ? | -3%
O=C(CCn1cnc2onc(-c3ccc(F)cc3)c2c1=O)Nc1ccc(F)c(Cl)c1 | ? | 18% | · | · | 28µM*
COc1cc(NC(=O)c2ccccc2F)ccc1NC(=O)c1cc2ccccc2o1 | · | · | ? | 13µM* | ·
O=C(NCCCn1ccnc1)c1cccc(Cl)c1 | · | · | 29% | 1% | ·
COc1cccc(-c2ccc3c(N)c(C(=O)Nc4cc(F)ccc4F)sc3n2)c1 | ? | ? | · | · | 12%
SMILES | Tau fluor cs | Tau ThT inhib | RORgamma inh | Gal4-VP16 FLuc | Tau fibril FP
Cc1ccc(N2CC(NC(=O)c3ccco3)CC2=O)cc1 (centres undefined) | -4% | -10% | · | · | -3%
CCc1nnc(NC(=O)c2cccc(S(=O)(=O)N3CCN(c4ccccc4)CC3)c2)s1 | -15% | -5% | 13µM* | ? | -4%
CC(C)(C)OC(=O)N1CCC(NC(=O)c2nc[nH]c2C(=O)NCC(=O)OCc2ccccc2)CC1 | · | · | ? | -13% | ·
O=C(Nc1nc2ccccc2n1CCN1CCOCC1)c1cn(-c2ccccc2)nc1-c1ccccc1 | ? | 1% | 0.63µM* | 1.1µM* | -11%
CCc1nnc(N/N=C/c2ccccc2F)n1N | -1% | -14% | 11µM* | -2% | -1%
CN(C(=O)CSc1nc2ccccc2n1CC(=O)N(C)c1ccc(F)cc1)c1ccccc1 | 2% | 9% | · | · | -2%
CC(C)C(=O)NC(=S)Nc1c(Cl)ccc2nsnc12 | 7% | 4% | 13µM* | -2% | 3%

Assay outcomes (PubChem)
